A selection: hits, their analogues and other compounds. The true share with any hit is near 5.4%.
NR0B1 inh = inhibitors of human orphan nuclear receptor DAX1 (NR0B1). HEK293 Gal4-DAX1 luciferase reporter, luminescence. hit rate 0.99% among 340,000. inhibition, % at 6.75 µM. P51843;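 active means inhibition above the mean over all tested compounds plus 3 SD, cut at about 4.2% in these data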;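 further: 0% = DAX1-transfected cells with DMSO and 100% = empty-vector control cells with DMSO; inhibition shows as a rise in luminescence from relieved DAX1 repression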
Target sequence (P51843 207-470 limits assumed): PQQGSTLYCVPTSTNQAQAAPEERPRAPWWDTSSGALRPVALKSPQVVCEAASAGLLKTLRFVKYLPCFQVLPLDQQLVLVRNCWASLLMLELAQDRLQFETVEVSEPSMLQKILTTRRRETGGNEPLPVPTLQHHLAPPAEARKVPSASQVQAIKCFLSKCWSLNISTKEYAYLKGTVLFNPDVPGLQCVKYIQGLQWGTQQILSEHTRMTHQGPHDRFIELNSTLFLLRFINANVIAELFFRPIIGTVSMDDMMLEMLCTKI
AHR activator = human AHR activation; AHR-responsive luciferase reporter cells, luminescence; AID 2796; hit rate 2.5% among 320,000; activation, % at 5 µM; in the data active means activation above about 47%;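 further: 0% = vehicle wells and 100% = reference agonist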
HSF-1 act = increases HSF-1 driven luciferase reporter signal; AID 504408; hit rate 1.7% among 300,000; NIH3T3-HGL HSF-1 luciferase reporter, MG132, 8 h; 100% = twice DMSO control signal; activation, % at 9 µM;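 active means mean replicate activation of at least 50% with a set share of replicates each reaching 50%; inconclusive means only one of those two conditions met; inactive means mean below 50% and too few replicates reaching it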;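 further: 0% = median of the neutral control wells and 100% = twice that signal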
GAA850 FXN act = activators of GAA850 frataxin (FXN) promoter; HEK293 lucGAA850 FXN promoter luciferase reporter, 24 h; percent of 10 µM SAHA response; activation, % at 6 µM; hit rate 0.56% among 360,000; AID 540364;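 active means activation above the average of all compounds screened plus 3 SD, cutoff fixed separately per campaign, cut at about 7.5% in these data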;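 further: 0% = DMSO wells and 100% = 10 µM SAHA wells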
HSF1 inh = HSF1 inhibition; hit rate 0.77% among 300,000; NIH3T3-HGL HSE-luciferase, MG132-induced, luminescence 8 h; hits give low values; activity change, negative = inhibition, % at 7.5 µM (by protocol);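 active means more than half of replicate wells show activity change below -50%, luminescence cut by over half; inconclusive means some wells, but at most half, below -50%; inactive means no replicate well below -50%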;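 further: luciferase reports HSF-1 transcriptional activity via heat shock element; 0% = median of DMSO wells and -100% = zero luminescence signal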
* = called active by the depositor; ? = inconclusive; nt = no result shown.

SMILES	NR0B1 inh	AHR activator	HSF-1 act	GAA850 FXN act	HSF1 inh
N#CCC(=O)Nc1ccc(C(=O)Nc2cccc(S(N)(=O)=O)c2)cc1	1	2	-5	2	-5
CCC1CCCCN1C(=S)Nc1ccc(OC(F)F)cc1 (centres undefined)	-1	0	3	0	-12
CCC1(c2ccccc2)NC(=S)N(c2ccc(C)cc2)N1 (centres undefined)	3	25	44	2	26
S=C(NCCC(c1ccccc1)c1ccccc1)Nc1ccc(Cl)cc1	0	1	54*	1	41
CCOC(=O)c1[nH]c2ccccc2c1NC(=S)Nc1ccccc1C	2	59*	-2	3	-2
Cc1cc(NS(=O)(=O)c2ccc(NC(=S)NCc3ccccc3)cc2)no1	6.5*	0	1	1	-9
COc1cccc(CN2CC(C(=O)N3CCN(C(C)C)CC3)CCC2=O)c1 (centres undefined)	4.6*	-6	22	1	3
CCOc1ccc(Br)cc1S(=O)(=O)NC1=NCCCCC1	-1	0	nt	-1	nt
CCOC(=O)c1c(/N=C/N(C)C)sc(/C=N/Nc2ccccc2)c1-c1ccc(Cl)cc1	1	92*	-9	1	-9
N#C/C(=C(/O)CSc1ccccn1)c1nc2ccccc2s1	-1	51*	9	4	-3
CCCCOc1ccc(Br)cc1/C(C)=N/NC1=NCCN1	-2	57*	-29	-4	-32
O=[N+]([O-])c1cccc(-c2csc(Nc3ccccc3)n2)c1	2	48*	1	6	10
Cc1ccccc1C(=O)N1CCC(C(=O)N2CCN(S(=O)(=O)c3ccccc3F)CC2)CC1	0	-2	-11	-2	-10
C/C(CC(=O)Nc1cc(Cl)ccc1C)=N\NC(N)=O	0	3	-3	0	15
O=C(CSc1nnc(COc2ccccc2)o1)Nc1ccc(F)cc1	-1	8	25	2	-1
COc1ccc2cc(N=Cc3nc(-c4ccc(C)cc4)oc3O)cnc2c1	1	4	0	0	-3
O=C(NCCNC(=O)c1ccc(Cl)cc1Cl)c1ccco1	4	13	3	2	0
Cc1cc2nc(-c3cccnc3SCC(=O)NC(C)C)[nH]c2cc1C	1	54*	14	6	-5
COc1ccc(-c2cc(C#N)nc(N3CCN(C)CC3)n2)cc1	2	73*	33	1	18
Cc1ccc2nc(SCC(=O)c3c(C)[nH]c4ccccc34)[nH]c2c1	-1	53*	6	1	8
CCc1ccc(NC(=O)CSC2=C(C#N)C(c3ccc4c(c3)OCO4)CC(=O)N2)cc1 (centres undefined)	-1	4	64*	0	29
O=C1c2ccccc2S(=O)(=O)N1CC1CC(c2ccccc2)=NO1 (centres undefined)	2	4	nt	5	nt
COc1ccccc1NC(=O)N1CCCC(C(=O)Nc2cccc(C)c2C)C1 (centres undefined)	7.5*	2	42	0	7
N/C(=N\OC(=O)c1ccccc1Cl)c1cccc([N+](=O)[O-])c1	2	17	33	6	24
O=C(Nc1ccc(Cl)cc1)C1=Cc2ccccc2OC1	2	72*	44	-2	32
SMILES	NR0B1 inh	AHR activator	HSF-1 act	GAA850 FXN act	HSF1 inh
O=C(O)CCNc1cc(N2CCN(C(=O)c3ccco3)CC2)c2noc3c2c1C(=O)c1ccccc1-3	-1	57*	1	-2	0
CCOc1nc(C)ccc1-c1noc(-c2ccccc2OC)n1	-1	50*	22	2	7
CCN(Cc1ccccc1)C(=O)c1nn(-c2ccc(OC)cc2)c(=O)c2c1c1ccccc1n2C	1	12	-7	-4	-6
COc1ccccc1CNC(=O)Cn1cccc1C(=O)c1ccccc1C	1	33	19	1	10
COc1cc(C(=O)O)cc(NC(=O)c2cccs2)c1OC	1	2	12	4	0
Cc1cc(-c2nnc(SCC(=O)Nc3ccc(F)cc3F)n2N)n[nH]1	1	6	1	1	1
C[C@H](CO)N1C[C@H](C)[C@@H](CN(C)S(=O)(=O)c2ccc(F)cc2)Oc2ccc(NC(=O)C3CCCCC3)cc2C1=O	1	1	nt	-1	nt
Cn1cc(C=O)c(-c2ccc3c(c2)OCCCO3)n1	0	2	89*	-1	42
Oc1c(N=Nc2ccccn2)ccc2ccccc12	-4	68*	265*	-16	184
